Experimental data: the supplement of paper PMC12067093, “Discovery and optimisation of a covalent ligand for TRIM25 and its application to targeted protein ubiquitination” (Chemical Science, 2025)
Of roughly 21,000 targets only a part is listed; those with the largest changes were picked by preference.

Compound: CC1Cc2ccccc2N1C(=O)C1CCCN(C1)C(=O)CCl (mixture of isomers) [TRIM25 ligand 11 (diastereomer mixture)]
Assay: probe-labelled cysteine peptide fold change vs DMSO (competition) (log2 fold change); higher = less target engagement (more negative = stronger competition)
Settings: THP-1, incubation time: 4 h
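Further: competitive chemoproteomic profiling in live THP-1 cells with an iodoacetamide desthiobiotin (IA-DTB) probe, comparing probe-labelled peptide intensities in compound-treated cells against DMSO-treated controls.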

UniProt Q9NS73, sequence (Q9NS73 whole entry): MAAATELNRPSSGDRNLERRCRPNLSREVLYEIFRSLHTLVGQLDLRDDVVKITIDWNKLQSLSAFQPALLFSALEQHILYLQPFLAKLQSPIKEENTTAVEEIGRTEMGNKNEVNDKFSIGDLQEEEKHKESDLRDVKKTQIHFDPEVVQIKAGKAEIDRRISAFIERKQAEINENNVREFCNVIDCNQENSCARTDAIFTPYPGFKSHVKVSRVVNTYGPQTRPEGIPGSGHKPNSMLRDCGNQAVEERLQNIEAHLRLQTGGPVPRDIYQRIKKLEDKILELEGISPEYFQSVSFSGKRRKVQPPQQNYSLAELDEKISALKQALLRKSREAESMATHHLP
UniProt P43243, sequence (P43243 whole entry, looked up): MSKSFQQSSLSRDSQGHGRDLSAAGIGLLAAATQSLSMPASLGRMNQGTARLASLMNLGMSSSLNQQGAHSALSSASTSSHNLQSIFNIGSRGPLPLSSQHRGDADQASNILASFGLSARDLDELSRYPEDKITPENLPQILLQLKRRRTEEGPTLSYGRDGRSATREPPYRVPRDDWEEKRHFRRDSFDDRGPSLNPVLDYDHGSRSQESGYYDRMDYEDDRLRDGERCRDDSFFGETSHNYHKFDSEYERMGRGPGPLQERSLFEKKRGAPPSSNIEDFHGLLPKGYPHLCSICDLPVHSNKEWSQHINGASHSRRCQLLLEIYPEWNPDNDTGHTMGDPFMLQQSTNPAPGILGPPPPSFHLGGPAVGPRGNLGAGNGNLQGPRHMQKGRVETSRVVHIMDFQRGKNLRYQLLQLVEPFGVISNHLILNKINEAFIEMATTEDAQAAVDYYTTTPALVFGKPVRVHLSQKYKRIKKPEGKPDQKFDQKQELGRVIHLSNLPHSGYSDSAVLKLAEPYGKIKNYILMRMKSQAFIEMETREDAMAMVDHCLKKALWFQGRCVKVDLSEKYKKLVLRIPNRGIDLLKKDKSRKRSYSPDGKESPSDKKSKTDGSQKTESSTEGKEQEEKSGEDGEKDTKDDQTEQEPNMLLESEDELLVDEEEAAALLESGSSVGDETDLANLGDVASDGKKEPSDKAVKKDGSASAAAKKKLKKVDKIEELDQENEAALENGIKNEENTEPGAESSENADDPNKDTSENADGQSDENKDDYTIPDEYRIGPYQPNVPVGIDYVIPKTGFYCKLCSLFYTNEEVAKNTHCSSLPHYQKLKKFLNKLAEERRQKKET
UniProt P49959, sequence (P49959 whole entry, looked up): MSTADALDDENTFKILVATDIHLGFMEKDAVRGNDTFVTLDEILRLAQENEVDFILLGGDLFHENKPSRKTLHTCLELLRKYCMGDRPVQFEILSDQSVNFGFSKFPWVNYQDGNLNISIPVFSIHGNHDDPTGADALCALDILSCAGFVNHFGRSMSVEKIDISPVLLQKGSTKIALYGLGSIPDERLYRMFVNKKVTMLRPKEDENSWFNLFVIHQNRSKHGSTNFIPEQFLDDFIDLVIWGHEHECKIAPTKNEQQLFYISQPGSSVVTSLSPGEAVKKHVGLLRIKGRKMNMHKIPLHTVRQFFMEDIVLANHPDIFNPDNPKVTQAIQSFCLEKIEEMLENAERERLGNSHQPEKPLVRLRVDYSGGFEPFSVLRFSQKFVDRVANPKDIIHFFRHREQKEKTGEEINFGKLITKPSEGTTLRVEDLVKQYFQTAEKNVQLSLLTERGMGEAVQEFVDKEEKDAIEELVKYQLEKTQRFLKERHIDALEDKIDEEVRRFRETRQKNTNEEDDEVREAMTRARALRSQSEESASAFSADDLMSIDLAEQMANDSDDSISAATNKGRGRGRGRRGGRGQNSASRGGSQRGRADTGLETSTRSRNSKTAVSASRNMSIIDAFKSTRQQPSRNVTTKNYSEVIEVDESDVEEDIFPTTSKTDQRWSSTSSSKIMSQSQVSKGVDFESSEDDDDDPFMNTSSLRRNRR
UniProt Q13459, sequence (Q13459 whole entry, looked up): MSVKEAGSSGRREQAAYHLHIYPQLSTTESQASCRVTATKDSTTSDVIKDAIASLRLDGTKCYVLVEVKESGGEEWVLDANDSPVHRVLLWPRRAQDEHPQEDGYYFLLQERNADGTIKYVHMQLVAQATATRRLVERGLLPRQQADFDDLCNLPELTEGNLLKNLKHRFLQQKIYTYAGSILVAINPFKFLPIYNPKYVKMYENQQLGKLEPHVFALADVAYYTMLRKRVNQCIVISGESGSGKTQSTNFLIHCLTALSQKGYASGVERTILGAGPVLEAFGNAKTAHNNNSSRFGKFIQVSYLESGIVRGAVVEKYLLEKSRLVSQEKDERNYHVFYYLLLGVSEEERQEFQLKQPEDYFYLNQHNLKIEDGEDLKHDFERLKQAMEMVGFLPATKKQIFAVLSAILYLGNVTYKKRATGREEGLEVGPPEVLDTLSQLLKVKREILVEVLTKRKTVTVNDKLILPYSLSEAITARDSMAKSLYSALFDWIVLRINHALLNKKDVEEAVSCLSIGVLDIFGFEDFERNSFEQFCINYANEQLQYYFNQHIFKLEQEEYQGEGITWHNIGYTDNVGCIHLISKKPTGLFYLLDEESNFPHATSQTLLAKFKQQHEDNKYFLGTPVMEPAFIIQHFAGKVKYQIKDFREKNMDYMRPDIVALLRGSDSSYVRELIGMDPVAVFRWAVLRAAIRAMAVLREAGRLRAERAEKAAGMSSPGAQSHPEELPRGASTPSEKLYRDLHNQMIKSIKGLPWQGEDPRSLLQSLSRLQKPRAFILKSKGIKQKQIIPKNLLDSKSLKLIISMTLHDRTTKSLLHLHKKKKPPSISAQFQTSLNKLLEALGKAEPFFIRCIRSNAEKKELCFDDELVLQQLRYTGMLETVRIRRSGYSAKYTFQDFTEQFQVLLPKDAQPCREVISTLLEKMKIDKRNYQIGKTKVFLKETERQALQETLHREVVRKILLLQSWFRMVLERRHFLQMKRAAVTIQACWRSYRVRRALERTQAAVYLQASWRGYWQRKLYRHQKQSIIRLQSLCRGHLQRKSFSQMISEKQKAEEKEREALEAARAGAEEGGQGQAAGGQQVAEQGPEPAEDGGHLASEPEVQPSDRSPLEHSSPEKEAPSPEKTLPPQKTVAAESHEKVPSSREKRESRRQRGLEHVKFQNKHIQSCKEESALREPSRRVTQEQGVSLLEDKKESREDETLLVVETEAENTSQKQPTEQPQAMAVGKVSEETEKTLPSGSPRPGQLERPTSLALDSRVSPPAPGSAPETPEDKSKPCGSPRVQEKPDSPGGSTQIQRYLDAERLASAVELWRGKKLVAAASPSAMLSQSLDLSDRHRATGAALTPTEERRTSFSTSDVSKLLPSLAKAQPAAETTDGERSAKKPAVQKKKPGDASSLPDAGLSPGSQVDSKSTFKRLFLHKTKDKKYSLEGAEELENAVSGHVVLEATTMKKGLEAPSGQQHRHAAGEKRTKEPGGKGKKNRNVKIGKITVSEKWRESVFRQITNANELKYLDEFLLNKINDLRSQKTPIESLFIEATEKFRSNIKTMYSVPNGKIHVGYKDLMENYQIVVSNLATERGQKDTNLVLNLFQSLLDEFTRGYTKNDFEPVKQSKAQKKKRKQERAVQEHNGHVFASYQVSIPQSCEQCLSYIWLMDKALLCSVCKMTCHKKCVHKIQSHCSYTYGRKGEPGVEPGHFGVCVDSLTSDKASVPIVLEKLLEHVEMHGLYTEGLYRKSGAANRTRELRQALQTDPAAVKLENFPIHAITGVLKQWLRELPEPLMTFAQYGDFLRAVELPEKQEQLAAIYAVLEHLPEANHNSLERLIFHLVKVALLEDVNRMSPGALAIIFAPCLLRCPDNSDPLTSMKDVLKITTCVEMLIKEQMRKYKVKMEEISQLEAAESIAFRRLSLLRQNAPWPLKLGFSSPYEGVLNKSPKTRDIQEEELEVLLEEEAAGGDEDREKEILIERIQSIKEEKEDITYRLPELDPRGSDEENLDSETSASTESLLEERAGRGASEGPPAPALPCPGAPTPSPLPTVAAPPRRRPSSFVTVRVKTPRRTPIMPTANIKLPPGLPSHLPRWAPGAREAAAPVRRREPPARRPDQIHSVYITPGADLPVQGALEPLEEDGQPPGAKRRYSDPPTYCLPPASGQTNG
UniProt Q9HC36, sequence (Q9HC36 whole entry, looked up): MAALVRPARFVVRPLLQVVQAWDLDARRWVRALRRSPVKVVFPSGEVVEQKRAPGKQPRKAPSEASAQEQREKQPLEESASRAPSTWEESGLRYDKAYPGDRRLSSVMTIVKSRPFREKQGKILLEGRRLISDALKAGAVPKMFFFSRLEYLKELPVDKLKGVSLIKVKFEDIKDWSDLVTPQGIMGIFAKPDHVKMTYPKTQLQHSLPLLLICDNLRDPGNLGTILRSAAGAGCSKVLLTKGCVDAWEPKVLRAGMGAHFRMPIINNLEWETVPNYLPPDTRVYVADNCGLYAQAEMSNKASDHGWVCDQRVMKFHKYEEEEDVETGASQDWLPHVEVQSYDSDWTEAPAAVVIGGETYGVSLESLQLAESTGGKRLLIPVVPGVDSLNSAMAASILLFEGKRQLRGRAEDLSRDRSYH
UniProt P49914, sequence (P49914 whole entry, looked up): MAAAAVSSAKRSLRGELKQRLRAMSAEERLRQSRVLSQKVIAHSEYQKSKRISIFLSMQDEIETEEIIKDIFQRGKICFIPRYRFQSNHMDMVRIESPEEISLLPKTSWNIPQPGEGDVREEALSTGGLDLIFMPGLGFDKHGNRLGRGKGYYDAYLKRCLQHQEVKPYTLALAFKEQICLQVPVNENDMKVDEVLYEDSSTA
UniProt O95568, sequence (O95568 whole entry, looked up): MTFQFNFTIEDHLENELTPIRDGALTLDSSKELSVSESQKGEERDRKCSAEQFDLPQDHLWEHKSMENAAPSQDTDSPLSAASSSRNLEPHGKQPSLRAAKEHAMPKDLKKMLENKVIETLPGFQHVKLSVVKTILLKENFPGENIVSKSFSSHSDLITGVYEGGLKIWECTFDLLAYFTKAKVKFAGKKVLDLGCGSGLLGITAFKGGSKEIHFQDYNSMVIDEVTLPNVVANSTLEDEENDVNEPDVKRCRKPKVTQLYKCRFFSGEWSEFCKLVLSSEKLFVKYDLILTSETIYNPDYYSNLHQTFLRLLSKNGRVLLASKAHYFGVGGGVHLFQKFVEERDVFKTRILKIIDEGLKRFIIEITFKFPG

| Target | probe-labelled cysteine peptide fold change (10 µM) | probe-labelled cysteine peptide fold change (50 µM) |
| --- | --- | --- |
| MTHFS_P49914_180_EQICLQVPVNENDMK (UniProt P49914) | -0.00999 | – |
| MBTPS2_O43462_386_SSSSSFCIIPSLETHTR (UniProt O43462) | -0.0619 | – |
| MATR3_P43243_821_NTHCSSLPHYQK (UniProt P43243) | 0.121 | -0.196 |
| MYO9B_Q13459_1169_HIQSCK (UniProt Q13459) | -0.0237 | -0.105 |
| LYPLA2_O95372_213_TYPGVMHSSCPQEMAAVK (UniProt O95372) | 0.0451 | – |
| MRPL38_Q96DV4_290_QDQPIDFSEDARPSPCYQLAQR (UniProt Q96DV4) | -0.028 | – |
| MIS18A_Q9NYP9_85_AQLEEEAAAAEERPLVFLCSGCR (UniProt Q9NYP9) | -0.0813 | – |
| MRE11_P49959_249_HGSTNFIPEQFLDDFIDLVIWGHEHECK (UniProt P49959) | -0.0677 | -0.0212 |
| MBIP_Q9NS73_243_DCGNQAVEER (UniProt Q9NS73) | -0.0155 | -0.0072 |
| MRM3_Q9HC36_309_ASDHGWVCDQR (UniProt Q9HC36) | 0.135 | -0.1 |
| MORC3_Q14149_717_QCHMFTDQIK (UniProt Q14149) | -0.0943 | 0.000884 |
| MINK1_Q8N4C8_129_EDCIAYICR (UniProt Q8N4C8) | 0.00524 | – |
| MAP1S_Q66K74_841_HDPLPDPLKVPPPLPDPSSICMVDPEMLPPK (UniProt Q66K74) | -0.202 | – |
| METTL18_O95568_48_CSAEQFDLPQDHLWEHK (UniProt O95568) | -0.285 | – |
| MDN1_Q9NU22_3690_LLGSQLLACTLSHNTLFGEAPSDLMVKPDGPYDFYQHPNVPEAR (UniProt Q9NU22) | 0.00494 | 0.105 |
